In PubChem BioAssay:
Active and inactive are the calls of the source. Unless noted, no rule for the calls is given here.

Assays:
[1] = compounds binding Alexa647 anti-His antibody – biochemical, small-molecule microarray, 635 nm fluorescence, artefact control for SMM control protein annotation, primary screen (AID 1128); settings: higher = more signal;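 also: score merges feature fluorescence with signal-to-noise for each printed compound spot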
[2] = test system: Human papillomavirus type 1a E7 protein (residues 1-88); assay: HPV1a E7 small-molecule binders, primary screen, biochemical, small-molecule microarray, residues 1-88, 635 nm (AID 1129); settings: small-molecule microarray binding, fluorescence 635 nm; higher = more signal
[3] = target: Focal adhesion kinase 1 (Homo sapiens) (UniProt Q05397); assay: PTK2 protein binding on printed compound slides – biochemical, small-molecule microarray, 635/667 nm fluorescence, BSA, DTT, primary screen (AID 1130); settings: 635 nm fluorescence, higher = more signal;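 also: composite of spot emission at 667 nm and signal to noise over triplicate slides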
[4] = test system: Fibrinogen (Alexa647-labelled); assay: Alexa647-fibrinogen binding to printed small molecules – biochemical, small-molecule microarray, 635/667 nm fluorescence, artefact control for SMM control-protein annotation, profiling panel (AID 1131); settings: fibrinogen-A647 binding fluorescence, higher = more signal;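 also: z-score merges 667 nm fluorescence with per-spot signal-to-noise over triplicate slides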
[5] = target: Follistatin (Homo sapiens) (UniProt P19883); assay: FST protein binding to printed compounds – biochemical, small-molecule microarray, 635/667 nm fluorescence, primary screen (AID 1132); settings: 635 nm fluorescence, higher = more signal
[6] = target: Fibroblast growth factor 2 (Homo sapiens) (UniProt P09038); assay: basic fibroblast growth factor binding to printed compounds – biochemical, small-molecule microarray, 635/667 nm fluorescence, primary screen (AID 1133); settings: FGF2, fluorescence 635/667, higher = more signal
[7] = JC-1 mitochondrial potential readout, lung cancer cells – cell-based, A549, JC-1 fluorescence, basal, 24 h, 100 nL, profiling panel (AID 1138); settings: higher = more signal;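 also: A549 lung adenocarcinoma cells under basal conditions with no added stimulus; test concentration not given here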
[8] = test system: Lefty1; assay: Lefty1 protein binding to printed compounds – biochemical, small-molecule microarray, 635/667 nm fluorescence, primary screen (AID 1139); settings: fluorescence 635/667, higher = more signal
[9] = test system: wheat germ agglutinin (Triticum aestivum), Alexa647-labelled; assay: Alexa647-WGA lectin binding to printed small molecules – biochemical, small-molecule microarray, 635/667 nm fluorescence, artefact control for SMM control-protein annotation, profiling panel (AID 1140); settings: WGA-A647 binding, 635 nm fluorescence, higher = more signal;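 also: score merges 667 nm feature emission with signal to noise over triplicate slides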
[10] = target: Luciferin 4-monooxygenase (Photinus pyralis) (UniProt P08659); assay: inhibition of purified Photinus pyralis luciferase – biochemical, luminescence, purified enzyme, 2006 set, primary screen (AID 1141); settings: purified firefly luciferase, SteadyGlo luminescence, 30 min; higher = more signal, called active from +8 up or from −8 down;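 also: cell-free assay with purified firefly luciferase at 100 ng per well in PBS; test concentration not given here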
[11] = test system: Wnt5a (protein binding on small-molecule microarray); assay: small molecules binding Wnt5a protein – biophysical, small-molecule microarray, 635/667 nm fluorescence, primary screen (AID 1142); settings: 635 nm fluorescence, higher = more signal;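 also: fluorescence read at 667 nm with signal to noise per printed feature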
[12] = ATP-based viability of Huh7 replicon cells – cell-based, CellTiter-Glo luminescence, basal, 48 h, cytotoxicity control for HCV replication inhibitor project, primary screen (AID 1143); settings: higher = more signal, called active from +8 up or from −8 down;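 also: Huh7 hepatoma cells carrying a hepatitis C replication reporter with no stimulus; test concentration not given here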
[13] = Pseudomonas biofilm growth suppression – PAO1 strain, BacTiter-Glo luminescence, LB-PBS, primary screen (AID 1144); settings: P. aeruginosa PAO1 biofilm, 12 h, higher = more signal
[14] = basal CRE-LacZ reporter activity in PC12 – cell-based, unstimulated, primary screen (AID 1145); settings: no forskolin, luminescence, 4.5 h, higher = more signal, called active from +8 up or from −8 down
[15] = forskolin-driven CRE-LacZ activity in PC12 – cell-based, CRE-LacZ reporter, forskolin-stimulated, primary screen (AID 1146); settings: luminescence, 4.5 h, higher = more signal, called active from +8 up or from −8 down;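 also: PC12 cells with 6xCRE LacZ reporter stimulated by forskolin 10 µM; beta-galactosidase reporter signal reflecting CREB driven transcription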
[16] = target: Streptavidin (Streptomyces avidinii) (UniProt P22629); assay: compounds binding control protein streptavidin – biophysical, small-molecule microarray, 635/667 nm fluorescence, artefact control for SMM compound annotation, primary screen (AID 1147); settings: higher = more signal;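 also: signal reflects streptavidin binding to arrayed compounds as a control protein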
[17] = probe aInhba binding on compound microarray – biochemical, small-molecule microarray, 635/667 nm fluorescence, primary screen (AID 1148); settings: higher = more signal;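 also: score merges 667nm spot fluorescence with signal-to-noise for antibody binding to printed compounds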
[18] = target: Torsin-1A (Homo sapiens) (UniProt O14656); assay: TOR1A wild-type binding on microarray – cell lysate, small-molecule microarray, lysate, 635/667 nm, primary screen (AID 1149); settings: COS7 hTOR1A-WT lysate, 635 nm fluorescence, higher = more signal
[19] = target: Torsin-1A (Homo sapiens) (UniProt O14656); assay: torsin A mutant lysate binding on microarrays – cell lysate, small-molecule microarray, COS7 lysate, 635/667 nm fluorescence, primary screen (AID 1150); settings: COS7 hTOR1A mutant lysate, 635 nm fluorescence, higher = more signal;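 also: score pools 667 nm emission and signal to noise measuring lysate protein binding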
[20] = test system: Sonic hedgehog protein (Shh); assay: Sonic hedgehog microarray binding compounds – biochemical, small-molecule microarray, 635/667 nm fluorescence, primary screen (AID 1151); settings: 635 nm fluorescence, higher = more signal;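 also: Shh protein binding to compounds spotted on small-molecule microarray slides; score combines spot fluorescence intensity with signal-to-noise across triplicate slides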

Sequence of Streptavidin (Streptomyces avidinii) (P22629 whole entry, looked up): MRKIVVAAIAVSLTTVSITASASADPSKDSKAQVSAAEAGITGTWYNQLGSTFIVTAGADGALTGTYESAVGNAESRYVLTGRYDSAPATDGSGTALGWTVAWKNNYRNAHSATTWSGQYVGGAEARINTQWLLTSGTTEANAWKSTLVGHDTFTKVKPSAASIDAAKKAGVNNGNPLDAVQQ
Sequence of Follistatin (Homo sapiens) (P19883 whole entry, looked up): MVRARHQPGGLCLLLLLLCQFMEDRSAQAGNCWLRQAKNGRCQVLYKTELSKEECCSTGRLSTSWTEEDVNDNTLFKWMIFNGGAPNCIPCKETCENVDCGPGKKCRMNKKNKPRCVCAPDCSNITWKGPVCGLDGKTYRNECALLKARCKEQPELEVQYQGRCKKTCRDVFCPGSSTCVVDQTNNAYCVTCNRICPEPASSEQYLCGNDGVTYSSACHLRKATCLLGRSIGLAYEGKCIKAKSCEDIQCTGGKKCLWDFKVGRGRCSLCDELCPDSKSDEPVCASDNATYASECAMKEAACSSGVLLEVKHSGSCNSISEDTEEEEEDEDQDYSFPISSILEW
Sequence of Torsin-1A (Homo sapiens) (O14656 whole entry, looked up): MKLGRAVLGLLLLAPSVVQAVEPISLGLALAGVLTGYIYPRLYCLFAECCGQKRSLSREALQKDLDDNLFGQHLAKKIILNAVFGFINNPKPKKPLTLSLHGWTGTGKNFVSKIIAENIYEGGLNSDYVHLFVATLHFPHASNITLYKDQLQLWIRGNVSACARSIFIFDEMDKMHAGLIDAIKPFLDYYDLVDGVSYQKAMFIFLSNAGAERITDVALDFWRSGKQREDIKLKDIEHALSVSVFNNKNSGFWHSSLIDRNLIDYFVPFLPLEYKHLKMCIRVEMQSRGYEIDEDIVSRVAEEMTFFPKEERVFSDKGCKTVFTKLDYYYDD
Sequence of Fibroblast growth factor 2 (Homo sapiens) (P09038 whole entry, looked up): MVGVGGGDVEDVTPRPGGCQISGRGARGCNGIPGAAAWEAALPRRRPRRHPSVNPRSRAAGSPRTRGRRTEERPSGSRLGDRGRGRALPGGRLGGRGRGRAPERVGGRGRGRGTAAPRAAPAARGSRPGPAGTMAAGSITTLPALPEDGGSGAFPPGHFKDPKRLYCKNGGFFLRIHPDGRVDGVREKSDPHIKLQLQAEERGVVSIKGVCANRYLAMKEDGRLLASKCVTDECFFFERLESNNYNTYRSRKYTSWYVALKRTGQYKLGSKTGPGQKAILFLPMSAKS
Sequence of Luciferin 4-monooxygenase (Photinus pyralis) (P08659 whole entry, looked up): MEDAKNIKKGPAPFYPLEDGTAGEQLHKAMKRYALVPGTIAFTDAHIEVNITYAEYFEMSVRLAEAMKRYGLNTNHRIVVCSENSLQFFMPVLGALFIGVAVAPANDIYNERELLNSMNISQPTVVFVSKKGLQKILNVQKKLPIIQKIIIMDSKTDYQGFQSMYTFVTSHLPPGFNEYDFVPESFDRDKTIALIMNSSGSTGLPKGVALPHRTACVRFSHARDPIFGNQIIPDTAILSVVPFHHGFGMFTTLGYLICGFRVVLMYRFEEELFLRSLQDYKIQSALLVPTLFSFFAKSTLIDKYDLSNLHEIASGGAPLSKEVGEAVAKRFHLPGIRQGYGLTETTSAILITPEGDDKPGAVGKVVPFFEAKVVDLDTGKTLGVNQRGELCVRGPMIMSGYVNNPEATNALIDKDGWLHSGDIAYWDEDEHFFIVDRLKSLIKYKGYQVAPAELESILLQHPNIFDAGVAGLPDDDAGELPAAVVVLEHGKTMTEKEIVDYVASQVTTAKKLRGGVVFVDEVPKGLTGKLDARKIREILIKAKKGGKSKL
Sequence of Focal adhesion kinase 1 (Homo sapiens) (Q05397 whole entry, looked up): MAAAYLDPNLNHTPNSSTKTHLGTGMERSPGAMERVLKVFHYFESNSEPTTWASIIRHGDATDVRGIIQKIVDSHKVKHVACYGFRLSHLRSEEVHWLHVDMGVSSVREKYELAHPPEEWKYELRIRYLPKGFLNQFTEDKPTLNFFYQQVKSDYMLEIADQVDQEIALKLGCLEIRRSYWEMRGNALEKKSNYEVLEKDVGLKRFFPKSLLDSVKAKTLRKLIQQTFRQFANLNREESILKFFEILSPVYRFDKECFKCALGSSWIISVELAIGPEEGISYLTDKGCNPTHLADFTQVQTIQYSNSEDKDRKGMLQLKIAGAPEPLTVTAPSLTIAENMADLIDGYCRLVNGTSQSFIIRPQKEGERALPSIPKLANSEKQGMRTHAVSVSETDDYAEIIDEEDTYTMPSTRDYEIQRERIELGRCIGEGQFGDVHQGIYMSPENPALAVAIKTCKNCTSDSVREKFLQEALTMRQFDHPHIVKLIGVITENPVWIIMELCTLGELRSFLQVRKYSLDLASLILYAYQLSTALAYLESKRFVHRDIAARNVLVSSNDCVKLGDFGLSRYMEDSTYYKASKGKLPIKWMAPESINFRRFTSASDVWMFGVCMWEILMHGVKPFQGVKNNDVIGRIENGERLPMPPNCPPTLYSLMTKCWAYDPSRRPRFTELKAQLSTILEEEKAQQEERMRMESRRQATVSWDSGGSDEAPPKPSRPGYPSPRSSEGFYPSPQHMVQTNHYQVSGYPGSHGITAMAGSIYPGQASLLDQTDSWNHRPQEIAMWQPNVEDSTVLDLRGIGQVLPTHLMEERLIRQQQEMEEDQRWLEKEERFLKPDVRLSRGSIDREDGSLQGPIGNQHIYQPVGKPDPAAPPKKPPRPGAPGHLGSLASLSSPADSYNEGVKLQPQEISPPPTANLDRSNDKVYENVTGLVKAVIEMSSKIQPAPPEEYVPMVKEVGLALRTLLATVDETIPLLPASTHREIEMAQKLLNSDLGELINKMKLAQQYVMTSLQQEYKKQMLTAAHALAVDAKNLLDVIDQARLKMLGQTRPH

SMILES | composite z-score [1] | composite z-score [2] | composite z-score [3] | composite z-score [4] | composite z-score [5] | composite z-score [6] | z-score [7] | composite z-score [8] | composite z-score [9] | z-score [10] | composite z-score [11] | z-score [12] | z-score [13] | z-score [14] | z-score [15] | composite z-score [16] | composite z-score [17] | composite z-score [18] | composite z-score [19] | composite z-score [20]
CCCCC(=C=CC[C@@H](O)c1ccc(OCCO)cc1)C[C@@H](O)c1ccccn1 | -0.0662 | 0.731 | 0.178 | 0.141 | 1.22 | 0.611 | 0.176 | 1.47 | -0.146 | -1.12 (inactive) | 0.158 | -1.31 (inactive) | 0.412 (inactive) | 14.6 (active) | -0.0387 (inactive) | -0.0544 | 0.0569 | 0.634 | 0.51 | 1.48
C=CCNC(=O)[C@@H]1[C@H]2C(=O)O[C@H](c3ccccc3)[C@H](c3ccccc3)N2[C@H](c2ccccc2OCCO)[C@@]12C(=O)N(C(=O)OCCOC)c1ccc(C#CCCO)cc12 | 1.91 | 1.21 | 0.988 | 0.414 | 0.881 | 1.29 | -0.549 | 0.711 | 0.971 | -0.0405 (inactive) | 0.304 | -3.34 (inactive) | -0.976 (inactive) | -0.0768 (inactive) | -0.466 (inactive) | 0.284 | 0.0649 | 0.338 | 1.35 | 1.06
O=C1OCCC/C=C\[C@H]2OC34C=CCN(Cc5ccccc5)C(=O)[C@H]3N(CCCCCO)C(=O)[C@@H]4C12 (stereo not given in full) | -0.862 | -1.2 | -0.603 | -1.62 | -1.07 | -0.883 | 0.537 | -0.696 | -1.09 | -0.984 (inactive) | -0.238 | 0.255 (inactive) | 1.2 (inactive) | 0.732 (inactive) | 0.327 (inactive) | -1.26 | -0.186 | -0.234 | -1.75 | 0.168
COc1cc2c(cc1O)C(C1CC1)N(Cc1ccc([N+](=O)[O-])o1)CC2 (stereo not given) | 0.852 | 1.12 | 0.325 | 0.577 | 0.361 | -0.0629 | -0.184 | -0.546 | 1.06 | -0.924 (inactive) | 0.128 | -0.148 (inactive) | 0.741 (inactive) | 0.0924 (inactive) | 0.786 (inactive) | 1.63 | 0.161 | 0.322 | 0.521 | -0.575
COc1ccc([Si](C)(C)[C@@H]2[C@@H](CC(=O)N(CCO)Cc3ccccc3)O[C@]3(C(=O)N(Cc4ccc(N5CCC5=O)cc4)c4ccccc43)[C@H]2C)cc1 | 1.28 | -0.324 | -0.162 | -0.263 | 0.818 | 0.988 | 0.445 | 0.565 | 0.431 | 0.295 (inactive) | -0.0009 | -5.9 (inactive) | -0.259 (inactive) | 5.16 (inactive) | 0.0245 (inactive) | -0.301 | -0.318 | -0.0822 | 0.134 | 0.7
COc1ccc([Si](C)(C)[C@H]2[C@H](CCO)O[C@@]3(C(=O)N(Cc4ccccc4)c4ccc(N(C=O)c5ccccc5)cc43)[C@@H]2C)cc1 | 0.359 | 0.644 | 0.274 | 0.605 | 0.919 | 0.25 | 0.821 | 1.01 | 0.153 | 0.457 (inactive) | 0.078 | -6.74 (inactive) | -0.862 (inactive) | 2.08 (inactive) | -0.993 (inactive) | 0.593 | 0.122 | -0.0549 | 0.865 | 1.52
COCCCNC(=O)[C@@H]1c2ccccc2C(=O)N(C2CCCCC2)[C@H]1c1ccc(CO)cc1 | 3.06 | -0.668 | 0.183 | -0.927 | -0.388 | -0.658 | 0.705 | -1.19 | -0.365 | -0.0838 (inactive) | -0.384 | -4.86 (inactive) | -0.303 (inactive) | -0.385 (inactive) | 0.656 (inactive) | -0.59 | -0.0963 | 0.691 | -1.51 | -0.759
CCCCCCc1nc(-c2ccc(OC)nc2)cc2c1[Si](C(C)C)(C(C)C)OC2 | -0.102 | -0.493 | -0.206 | -0.137 | -0.0974 | -0.206 | -1.46 | -0.0037 | -0.218 | 0.997 (inactive) | -0.446 | -3.35 (inactive) | -0.757 (inactive) | -0.36 (inactive) | -0.565 (inactive) | 0.151 | -0.0963 | -0.734 | 0.706 | -0.0247
CCN(CC)c1ccc(N2CC=CC34O[C@@H]5C=CCOC(=O)[C@@H]5[C@H]3C(=O)N(CCO)[C@@H]4C2=O)cc1 (stereo not given in full) | -0.305 | -0.508 | -0.856 | -0.602 | -0.721 | -1.44 | 1.41 | -1.35 | -1.38 | -1.47 (inactive) | -0.403 | -0.271 (inactive) | 1.72 (inactive) | -0.0656 (inactive) | -0.599 (inactive) | -1.77 | 0.476 | -0.0491 | -0.669 | -0.198
